Screens deposited in PubChem by National Center for Advancing Translational Sciences (NCATS).
Cruzain noTriton: qHTS Assay for Promiscuous and Specific Inhibitors of Cruzain (without detergent) | Cruzipain (Trypanosoma cruzi), P25779 | AID 1476, 2009 | purified cruzain, Z-FR-AMC fluorescence, no detergent | 200,000 tested, 2.3% active | Potency, µM, inactives show max response, negative = inhibition, usual class: inhibitors;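 note: plate controls were enzyme without inhibitor for no effect and buffer without enzyme for full effect; nearly all actives have a fitted effect of over 40% in size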
Target sequence (P25779 123-467 limits assumed): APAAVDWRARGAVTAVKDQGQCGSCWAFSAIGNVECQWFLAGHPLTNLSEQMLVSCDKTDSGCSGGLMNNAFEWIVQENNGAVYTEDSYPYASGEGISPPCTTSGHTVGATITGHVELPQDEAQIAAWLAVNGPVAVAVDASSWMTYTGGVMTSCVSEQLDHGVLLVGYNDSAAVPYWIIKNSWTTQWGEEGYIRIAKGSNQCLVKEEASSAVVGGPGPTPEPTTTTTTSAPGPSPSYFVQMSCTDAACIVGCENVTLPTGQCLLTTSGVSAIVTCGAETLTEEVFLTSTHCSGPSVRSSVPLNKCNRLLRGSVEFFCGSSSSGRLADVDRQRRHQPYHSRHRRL
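Detergent-free condition (0.00005% Triton X-100) in acetate buffer pH 5.5 with DTT. 1.5 nM enzyme and compound were pre-mixed 15 min, then 2 uM Z-FR-AMC substrate added; reaction progress from fluorescence change between first and third reads (60 s).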
Cruzain Triton: qHTS Assay for Promiscuous and Specific Inhibitors of Cruzain (with detergent) | purified cruzain, Z-FR-AMC fluorescence, 0.01% Triton | Potency, µM, for the others: max response, negative = inhibition, actives largely listed as inhibitors | AID 1478, 2009 | 200,000 tested, 0.43% active;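 note: plate controls were neutral wells for no effect and buffer without enzyme for full effect; nearly all actives have a fitted effect of over 40% in size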
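Enzyme 1.5 nM, Z-FR-AMC 2 uM, NaOAc 100 mM pH 5.5, DTT 5 mM, Triton X-100 0.01%; 15 min RT compound preincubation; kinetic ex360/em450, 60 s delta.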
Numbers without * were called inactive; ? = inconclusive. Hits are enriched below; roughly 2.4% of the tested compounds scored in any of these assays. Calls come from the whole dose curve; as a rule, active = well fitted curve in the direction sought with a large enough effect; inconclusive = small, poorly fitted or top-dose-only effect, or another doubt; inactive = no such curve, though single readings can be large; an effect the other way counts as inactive or inconclusive. Potency is the fitted concentration of half-maximal effect.

SMILES	Cruzain noTriton	Cruzain Triton
COc1ccc(Nc2cc(C(=O)NCCCN3CCN(c4ccccc4F)CC3)c3ccccc3n2)c(OC)c1	-14%	-15%
CC(C)c1ccc(NC(=O)CN2C(=O)COc3ccc(S(=O)(=O)Nc4ccccc4)cc32)cc1	20µM*	-8%
COC(=O)c1ccc(C(NC(=O)OCc2ccccc2)/C(F)=C/[C@@H](C)C(=O)NCc2cc(F)cc(F)c2)cc1 (some centres not stated)	-3%	-1%
Cc1ccc(NC(=O)Nc2nnc(Cc3ccc([N+](=O)[O-])cc3)s2)cc1	-19%	0%
O=C(NC(=Nc1nc2ccccc2o1)NC(=O)c1ccccc1)c1ccccc1	13µM*	-2%
O=C(NC1=NCCS1)c1cc(-c2ccc(-c3ccccc3)cc2)nc2ccccc12	7.9µM*	-3%
O=C(Nc1cccc2ccccc12)NC1CCCc2ccccc21 (configuration not stated)	13µM*	8%
O=c1c2ccccc2n(Cc2c(F)cccc2Cl)c(=O)n1Cc1ccccc1	-2%	-1%
CCOC(=O)CSc1nc2c(c(-c3ccc(C)o3)c1C#N)CCCC2	23%	-11%
CCOC(=O)c1c(NC(=O)c2nc(SCC)ncc2Cl)sc2c1CCCC2	11%	-1%
Cc1ccc(NC(=S)NC(NC(=O)c2ccco2)C(Cl)(Cl)Cl)cc1 (configuration not stated)	15%	4.5µM*
CCCOc1ccc(-c2c(C(=O)N/N=C/c3ccc(OC)cc3)nnn2-c2nonc2N)cc1	?	-8%
Cc1nc(NC2=NCN(CCCN3CCOCC3)CN2)nc2c(C)cccc12	25µM*	?
Cn1c(=O)c2c(nc(N/N=C/c3ccc(OC(=O)c4ccco4)cc3)n2Cc2ccccc2Cl)n(C)c1=O	32µM*	?
O=C(Cn1nnc(-c2cccc(C(F)(F)F)c2)n1)NC(=O)NCc1ccco1	16µM*	5%
O=C(N/N=C/c1cccc([N+](=O)[O-])c1)c1ccc(COc2ccccc2-c2ccccc2)cc1	20µM*	-7%
CC(C)C(NS(=O)(=O)c1ccc2c(c1)oc(=O)n2C)C(=O)NCCc1ccccc1 (configuration not stated)	-13%	1%
O=C(Cn1c(=O)n(Cc2ccc3c(c2)OCO3)c(=O)c2ccccc21)Nc1cccc(Cl)c1	-24%	-5%
Cc1ccccc1OC(=O)CSc1nnc(-c2ccc(F)cc2)o1	-5%	-3%
Oc1c(CN2CCc3ccccc3C2)cc(Cl)c2cccnc12	-5%	0%
O=C(NC(Cc1c[nH]c2ccccc12)C(=O)O)c1ccccc1 (configuration not stated)	-8%	-3%
COc1cc(C(=O)OCc2cc(=O)n3nc(C4CCCCC4)sc3n2)cc(OC)c1OC	-5%	3%
O=C(N/N=C\c1ccc(-c2ccc([N+](=O)[O-])cc2)o1)c1ccc2c(c1)OCO2	7.9µM*	-1%
Cc1cc(NC(=O)CSc2nc(C(C)C)nc3sc(C)c(C)c23)no1	11%	1%
COc1ccc(OC)c(C(=O)c2c(N)c(-c3nc(-c4ccc(C)c(C)c4)cs3)c3ccccn23)c1	-6%	-2%
SMILES	Cruzain noTriton	Cruzain Triton
CC1CCc2nn(CC(=O)Nc3cccc(C(F)(F)F)c3)c(=O)cc2C1 (configuration not stated)	0%	0%
COc1ccc(/C=C/c2ccncc2)c2ccccc12	-1%	-3%
COC(=O)c1sc2cc(C(F)(F)F)cnc2c1-c1ccccc1	0%	3%
O=C(COC(=O)/C=C/c1nc2ccccc2s1)Nc1cccc2ccccc12	6.3µM*	-5%
CCOc1ccccc1Nc1nc(-c2sc(NC(=O)c3cccc(Cl)c3)nc2C)cs1	6.3µM*	0%
Cc1nc2cnc(Oc3cccc(Cl)c3)nc2n(Cc2ccc(F)cc2)c1=O	8%	-3%
Cc1ccccc1C(=O)Nc1ccc(C(=O)NNC(=O)CCCOc2ccc(Cl)cc2Cl)cc1	10µM*	3%
CC[C@@H]1C(c2cccc(C)c2)=NN(c2ccccc2)[C@H]1C(=O)N1CCOC1=O	3%	1%
Cc1c2cccc(Sc3ccccc3)c2c2c3c(cccc13)[S+](c1ccccc1)C2 (configuration not stated)	2.5µM*	1%
COc1ccc(-n2nc3cc(C)c(NC(=O)c4ccc(-c5ccc(Br)cc5)o4)cc3n2)cc1	-2%	0%
COc1cccc(-c2csc(N3CCN(C(=S)Nc4ccccc4)CC3)n2)c1	?	4%
Cc1cccc(C2=NN(c3ccccc3)[C@@H](C(=O)N3CCOC3=O)[C@@H]2c2ccccc2)c1	?	-2%
CC(=O)c1ccc(C(=O)N(Cc2cccnc2)c2nc3c(Cl)cccc3s2)cc1	?	-3%
Cc1nc(N2CCOCC2)c2c(C(=O)N3CCN(c4ccc(Cl)cc4)CC3)c(C)oc2n1	?	3%
COc1ccccc1NC(=O)C1CCCN(c2nnc(C)c3c(C)n(-c4ccccc4)nc23)C1 (configuration not stated)	18%	-4%
COCCn1c(=NC(=O)c2ccc(S(=O)(=O)N3CCc4ccccc4C3)cc2)sc2cc(OC)ccc21	4µM*	-3%
COC(=O)c1c(C)ccc2c(O)c3c(cc12)C(=O)c1c2c(cc(O)c1C3=O)[C@@]1(C)O[C@@](C)(O2)[C@@H](O)[C@H](N(C)C)[C@H]1O	3%	4%
CCOC(=O)c1ccc(NC(=O)CSc2cn(CC(=O)N3CCCC3)c3ccccc23)cc1	22%	-6%
Cc1ccccc1Nc1nn2c(=O)c3ccc(C(=O)NCC(C)c4ccccc4)cc3nc2s1 (configuration not stated)	?	-6%
CCc1ccc(NC(=O)CC(c2ccc(C)cc2)N2Cc3ccccc3C2=O)cc1 (configuration not stated)	1%	0%
O=C(CNC(=O)/C(=C\c1ccccc1)NC(=O)c1ccc(Br)cc1)OCc1ccccc1	-10%	-30%
CN1C(=O)C2(c3ccccc31)N(c1ccccc1)C(=O)CS2(=O)=O (configuration not stated)	?	0%
CCOc1ccc(CNC(=O)C2Cc3cc(S(=O)(=O)N4CCCCCC4)ccc3N2C(C)=O)cc1 (configuration not stated)	-11%	3%
CCCc1nnc(NC(=O)Nc2ccccc2Cl)s1	-12%	-2%
COc1ccccc1-c1nc(C#N)c(N2CCN(C(c3ccccc3)c3ccccc3)CC2)o1	7.9µM*	25µM*
SMILES	Cruzain noTriton	Cruzain Triton
O=C(CCS(=O)(=O)c1cc2c(cc1Cl)NC(=O)CO2)NCc1ccccc1Cl	?	-7%
Cc1c([N+](=O)[O-])cc(C(=O)Oc2ccc(Br)cc2C(=S)N2CCCCC2)cc1[N+](=O)[O-]	25µM*	-2%
CC(=O)NCCc1nc2ccccc2[nH]1	-7%	-2%
Cc1cc(NC(=O)c2cc(Cl)ccc2Cl)ccc1-c1cc2ccccc2oc1=O	17%	-5%
Fc1ccc(Nc2nc(-c3cccc(Cl)c3)c3c(n2)-c2ccccc2OC3)c(F)c1	-2%	-1%
Cc1ccc(-n2nc(C)c3c(C(=O)NCCc4ccc(S(N)(=O)=O)cc4)cc(C)nc32)cc1	?	-9%
CSCCC(NC(=O)c1ccc(Cl)cc1)C(=O)OCC(=O)Nc1cc(Cl)ccc1C (configuration not stated)	?	22µM*
COc1ccc(N(Cc2cccs2)C(=O)COc2cccc(Cl)c2)cc1	11%	-8%
CCCC(=O)NCCc1nc2ccccc2n1Cc1c(F)cccc1Cl	0%	?
